For one molecule, Potency results are on record in ChEMBL document CHEMBL1201862, “PubChem BioAssay data set” (2004).

The whole screen tested about 400,000 compounds, of which about 3,700 (0.93%) were called active. Another 3% or so got no clear call; they are omitted. The rule behind the calls is not given here. Many of the other results were omitted from the sample, so actives are more common in it than they were.

The target in this assay is T1, Vitamin D3 receptor (Homo sapiens) (UniProt P11473).
T1 sequence (whole entry): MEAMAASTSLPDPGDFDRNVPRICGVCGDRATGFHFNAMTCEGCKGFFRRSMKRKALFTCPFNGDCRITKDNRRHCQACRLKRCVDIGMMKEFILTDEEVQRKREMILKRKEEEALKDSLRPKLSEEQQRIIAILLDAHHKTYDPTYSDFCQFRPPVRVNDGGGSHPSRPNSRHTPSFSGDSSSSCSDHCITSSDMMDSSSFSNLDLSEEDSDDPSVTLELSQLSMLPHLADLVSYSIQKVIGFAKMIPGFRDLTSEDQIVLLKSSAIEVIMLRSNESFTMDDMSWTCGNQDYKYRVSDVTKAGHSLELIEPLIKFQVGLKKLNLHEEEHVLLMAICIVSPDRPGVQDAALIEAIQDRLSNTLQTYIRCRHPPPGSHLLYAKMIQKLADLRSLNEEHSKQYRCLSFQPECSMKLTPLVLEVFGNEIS
The assay is described as follows: Inhibitors of the vitamin D receptor (VDR): qHTS. [Related pubchem assays (depositor defined):AID504855]. It counts as functional. For orientation: In qHTS, concentration-response curves come from the screen itself.
For `Cl[Te]1(Cl)OCCO1`, the Potency was 3.16 µM (active).
